Rows were chosen to be rich in hits. Some 2.8% of all compounds tested hit in one or more screens of this group.
MBNL1 CUG block: blocks human MBNL1 binding to CUG repeat RNA. actives 0.036% (n = 280,000). TR-FRET MBNL1-His/biotin-(CUG)12 binding, 665/545 ratio. Potency, µM (doses to about 57.5 µM), for inactives: top-dose activity change, negative = inhibition, actives largely listed as inhibitors. AID 2675. Q9NR56; active = well fitted inhibition curve with a large enough effect in the signal ratio, with a control signal flat, not every such curve was filed as active; inconclusive = small, poorly fitted or top-dose-only effect, or effect the other way, or a change in a side signal; inactive = no such curve, though single readings can be large or run the other way; the % refers to the signal ratio; also: potency is read from the fitted curve at half-maximal effect; % is scaled to controls: 0 for no effect and ±100 for the full control effect
Target sequence (Q9NR56 whole entry, looked up): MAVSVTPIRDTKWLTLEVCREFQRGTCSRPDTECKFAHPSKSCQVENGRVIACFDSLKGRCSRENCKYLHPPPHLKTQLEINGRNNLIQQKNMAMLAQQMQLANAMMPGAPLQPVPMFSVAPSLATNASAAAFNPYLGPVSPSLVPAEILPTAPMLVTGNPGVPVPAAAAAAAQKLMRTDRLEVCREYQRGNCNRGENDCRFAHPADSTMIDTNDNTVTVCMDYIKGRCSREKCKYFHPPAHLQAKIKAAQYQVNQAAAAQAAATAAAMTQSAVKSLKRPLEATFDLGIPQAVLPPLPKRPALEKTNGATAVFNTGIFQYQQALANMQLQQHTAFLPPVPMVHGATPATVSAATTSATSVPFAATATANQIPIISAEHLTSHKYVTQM
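Compound titration spanned 92 nM–58 uM against the MBNL1-His/biotin-(CUG)12 complex. After 60 min at room temperature with 5 nM streptavidin-XL665 and 0.055 ng/ul terbium anti-His, ratiometric 665/545 nm emission (Ex 340 nm) normalized to controls.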
PTHR1 agonist: PTHR1 (human) receptor agonism; actives 0.075% (n = 410,000); HEK293 GP2 PTHR1 cells, GloSensor cAMP luminescence, 1 h; Potency, µM (highest dose often 115 µM), without a hit: at the top dose activation, actives largely listed as activators; AID 743266; also: potency is read from the fitted curve at half-maximal effect; nearly all actives have a fitted effect of over 55% in size
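HEK-293-derived GP2 cells expressing PTHR1 and a GloSensor cAMP reporter, 3,000/well, plated overnight, given luciferin plus IBMX (each 0.5 mM as added) for 1 h at 37 °C, then compound for 1 h at 37 °C. Luminescence was read after 15 min at room temperature.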
Integrin act MD: integrin-mediated muscular dystrophy alleviation activation; alpha7betagal myoblasts, beta-gal FDG fluorescence, 48 h; Potency, µM (highest dose often 38.3 µM), without a hit: at the highest dose activation, usual class: activators; actives 0.064% (n = 350,000); AID 624291;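 also: potency is read from the fitted curve at half-maximal effect; 100% = response of the positive control SU9516; nearly all actives have a fitted effect of over 60% in size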
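alpha7betagal+/- myoblasts (passage 13, 250/well) treated 48 h at 37C with compounds at 1:260 dilution of DMSO stock. Lysed, then beta-galactosidase activity read as FDG fluorescence (ex 480/em 540) after 30 min, with pre-read for autofluorescence.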
D3 ag: activates the human D3 dopamine receptor | P35462 | D3R DiscoveRx beta-arrestin cells, luminescence, 90 min | max activation, % | actives 0.58% (n = 410,000); in the data active = max activation above about 30%; also: 0% is about no effect
Target sequence (P35462 whole entry, looked up): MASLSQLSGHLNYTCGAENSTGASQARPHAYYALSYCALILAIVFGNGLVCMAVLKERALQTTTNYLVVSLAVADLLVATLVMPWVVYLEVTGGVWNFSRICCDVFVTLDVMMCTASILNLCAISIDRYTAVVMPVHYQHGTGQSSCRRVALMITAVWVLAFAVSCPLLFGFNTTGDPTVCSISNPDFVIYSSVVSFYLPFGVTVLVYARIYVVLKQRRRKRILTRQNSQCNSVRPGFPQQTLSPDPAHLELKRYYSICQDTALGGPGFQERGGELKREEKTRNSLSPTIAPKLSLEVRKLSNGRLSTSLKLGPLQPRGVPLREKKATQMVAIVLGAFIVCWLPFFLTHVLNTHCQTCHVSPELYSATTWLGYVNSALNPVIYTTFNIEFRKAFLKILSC
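Cells at 1500/well, incubated overnight, then treated with pinned compounds (dopamine as control) for 90 min at 37 degrees C. DiscoveRx reagent added for 30 - 60 minutes at room temperature; luminescence read.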
D3 antag: D3 dopamine receptor (human) antagonism; AID 652054; D3R cells, DiscoveRx beta-arrestin luminescence, antagonist mode; active compounds read low; P35462; actives 2.5% (n = 360,000); max response, negative = inhibition, %; in the data active = max response below about -50%; inconclusive = no clear call, values can overlap the other calls; also: % is scaled to controls: 0 for no effect and ±100 for the full control effect
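Cells plated overnight at 1500 cells/well, then exposed to library compounds with dopamine controls for 90 minutes at 37 degrees C. DiscoveRx reagent added for 30–60 minutes at room temperature; luminescence read, quantitative HTS format.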
CBFb-RUNX1 inh: CBF-beta/RUNX1 interaction disruption. Q01196+Q13951. AID 1477. 230,000 tested, under 10 active. Potency, µM (titrated, usually from 59.8 µM), for the others: at the highest dose activity, negative = inhibition, actives largely listed as inhibitors. AlphaScreen CBFb-His/RUNX1-biotin binding, biochemical; also: % of control where 0% means no effect
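CBF-beta (His) and RUNX1 (biotin), 30 nM each; 20 min preassociation; + compound, 15 min; + beads 50 ng each (Ni, streptavidin), 90 min; RT; AlphaScreen read.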
* marks the source's active call; other numbers are inactive results; i = inactive; ? = inconclusive; . = not tested or not shown; ! = a repeat was not active; [ ] = another dose, or the depositor's remark. Unless noted, calls follow the shape of the dose curve; as a rule, active = well fitted curve in the direction sought with a large enough effect; inconclusive = small, poorly fitted or top-dose-only effect, or another doubt; inactive = no such curve, though single readings can be large; an effect the other way counts as inactive or inconclusive.

SMILES	MBNL1 CUG block	PTHR1 agonist	Integrin act MD	D3 ag	D3 antag	CBFb-RUNX1 inh
Cn1ccc2cc(S(=O)(=O)N3CCCN(C(=O)Nc4ccc(Br)cc4)CC3)ccc21	.	-33.5%	.	1.5	.	.
COc1ccc([C@H]2CC(=O)C=C(c3cccc(CO)c3)C2)cc1OC	.	-29.1%	-34.2%	8.3	30.7	.
CC(C)c1c(C(=O)N/N=C/c2ccc(OCc3ccccc3)cc2)nnn1-c1nonc1N	1.3%	-37.8%	0.9%	0.4	-0.2	.
Oc1c(Br)cc(Br)cc1C=Nc1ccc2c(c1)OCO2	5.2%	-23.0%	-23.6%	2.1	-127.8*	-4.4%
C[S+](C)CCC(N)C(=O)O (stereo not drawn)	.	.	.	1.3	.	.
Cc1ccc2c(C)ccc(O)c2n1	21.1%	i	-30.2%	-7.5	-78.6*	-0.1%
Cc1ccc(N/C(=C\C(=O)c2ccccc2)C(=O)O)cc1	-5.7%	i	10.1%	1.2	0.5	-11.6%
COC(=O)NNC(=S)Nc1cc(OC)ccc1OC	-2.9%	i	-5.7%	-3.5	-141.2*	-2.6%
Cc1cc2oc(=O)cc(CN3CCCCC3)c2cc1C(C)C	5.0%	-8.2%	-25.6%	0.4	-78.0*	8.2%
CC(C)C[C@H](NC(=O)[C@@H](Cc1c[nH]c2ccccc12)NC(=O)[C@H](Cc1ccc(O)cc1)NC(=O)[C@H](CO)NC(=O)[C@H](Cc1c[nH]c2ccccc12)NC(=O)[C@H](Cc1cnc[nH]1)NC(=O)[C@@H]1CCC(=O)N1)C(=O)N[C@@H](CCCN=C(N)N)C(=O)N1CCC[C@@H]1C(=O)NCC(N)=O	.	.	.	5.5	.	.
CC(Oc1ccccc1)C(=O)NC1CCCCCCC1 (stereo not drawn)	-7.4%	i	-22.9%	21.3	2.1	.
C=CS(=O)(=O)N(Cc1ccccc1)[C@H](CO)CC(C)C	.	16.3%	-0.3%	-0.5	-5.5	.
Cc1cccc(C)c1NC(=O)C(c1ccc(C#N)cc1)n1c(=O)c(-c2ccco2)nc2ccccc21 (stereo not drawn)	.	i	.	-3.5	-5.4	.
O=S1(=O)CC(O)C(N=Nc2c(O)n(Cc3ccccc3)c3ccccc23)C1 (stereo not drawn)	7.0%	7.5%	-2.4%	-14.7	-8.8	4.2%
O=C(NCc1cccnc1)c1cc(C2CCCN(C(=O)c3cccs3)C2)on1 (stereo not drawn)	.	-16.0%	.	-22.2	-122.9*	.
Cc1ccc(/C=C2\NC(=S)NC2=O)cc1[N+](=O)[O-]	-0.8%	i	1.1%	-3.7	5.4	-3.7%
CC(C)NC(=O)c1ccc2c3n(nc2c1)-c1ccc(Cl)cc1CO3	?	-37.2%	-11.1%	30.9*	5.4	10.6%
Cc1cccc(C)c1OCc1cc(C(=O)N(C)CCc2ccccn2)no1	-1.5%	i	-8.3%	7.0	22.5	.
NNc1nc(Nc2ccc([N+](=O)[O-])cc2)nc(N2CCCCCC2)n1	14.3%	-12.8%	-27.2%	-24.6	-51.9*	.
O=C1CC(c2ccc(Cl)cc2)CC(=O)C1CS(=O)(=O)c1ccccc1 (stereo not drawn)	-16.6%	i	17.6%	-12.9	?	13.5%
CCOC(=O)N1CCc2c(sc(N)c2C#N)C1	3.4%	8.4%	-13.6%	59.8*	7.1	2.2%
CC1Cc2ccccc2N1C(=O)CN1CCN(Cc2ccccc2)CC1 (stereo not drawn)	-4.9%	i	-17.6%	-11.1	-78.4*	.
COc1cc2c(cc1OC)C(CNC(=O)C=Cc1ccccc1)C2 (stereo not drawn)	.	i	17.9%	-1.2	-13.2	.
CCC(C)[C@H]1O[C@]2(C=C[C@@H]1C)C[C@@H]1C[C@@H](C/C=C(\C)[C@@H](O[C@H]3C[C@H](OC)[C@@H](O[C@H]4C[C@H](OC)[C@H](NC(C)=O)[C@H](C)O4)[C@H](C)O3)[C@@H](C)/C=C/C=C3\CO[C@@H]4[C@H](O)C(C)=C[C@@H](C(=O)O1)[C@]34O)O2 (stereo partly drawn)	.	.	.	13.2	.	.
Cc1noc(C)c1S(=O)(=O)N1CCCC1C(=O)O (stereo not drawn)	-3.8%	i	9.3%	0.6	?	.
SMILES	MBNL1 CUG block	PTHR1 agonist	Integrin act MD	D3 ag	D3 antag	CBFb-RUNX1 inh
Cc1ccc(NC(=O)N(CCCN2CCOCC2)Cc2cccs2)cc1C	-5.3%	i	22.6%	-10.5	-68.3*	0.8%
N#CCCn1cc(C(=O)CN2C(=O)C(=O)N(C3CCCC3)C2=O)c2ccccc21	.	-9.0%	-2.2%	1.3	-8.2	.
O=C(COc1ccc2cc(Br)ccc2c1)N1CCCC1	-1.3%	-41.5%	-18.5%	1.2	-9.8	.
COC(=O)c1ccc(Oc2cc(C)nc(SC)n2)cc1	?	-41.6%[57.5 µM]	20.5%	0.4	4.1	-1.7%
O=C1c2ccccc2C(=O)c2c(Nc3ccc(CCO)cc3)ccc(O)c21	?	-21.6%	11.1%	-3.8	-19.4	.
CN(C)C(=O)CN1C(=O)NC2(CCc3ccccc32)C1=O (stereo not drawn)	-2.8%	-5.4%	0.0%	-5.6	-9.2	.
CC1CC(C)CN(S(=O)(=O)c2ccc3c(c2)CC(C)N3C(=O)C2CC2)C1 (stereo not drawn)	2.7%	-34.0%	0.9%	-20.2	-109.5*	.
O=c1[nH]c2cc([N+](=O)[O-])c(NCCO)c([N+](=O)[O-])c2[nH]1	?	i	17.0%	-18.2	-59.4*	-18.8%
CCc1ccc(NC(=O)CSC2=C(C#N)C(c3ccco3)C3=C(CCCC3=O)N2)cc1 (stereo not drawn)	3.3%	-4.6%[57.5 µM]	-22.6%	1.6	-17.9	-5.9%
COc1ccc(/C=C2\CCCC3C2=NN(C(=O)c2scnc2C)C3c2ccc(OC)c(OC)c2)cc1OC (stereo not drawn)	-0.5%	i	-21.7%	71.6*	4.5	7.5%
O=C(Cc1ccccc1F)Nc1ccccc1N1CCCC1	-7.1%	-4.4%	-11.9%	-3.4	0.2	.
CN(C)CC/C=C1\c2cc(F)ccc2CSc2ccccc21	.	i	-46.0%	-43.5	-51.7*	0.2%
CC(C)(C)[C@H]1C=C(C(N)=O)O[C@@H](OCCCCO)C1	2.3%	-1.5%	0.0%	-3.4	-17.5	3.2%
c1csc(-c2csc3ncnc(NCCCN4CCOCC4)c23)c1	2.6%	-23.0%[57.5 µM]	-28.5%[7.66 µM]	-17.4	-55.9*	1.6%
CCCCN(Cc1ccccc1)C1CCN(Cc2ccccc2)CC1	-0.4%	i	-39.9%	-23.1	-76.2*	.
CCCCn1nnc(NC(=O)c2ccc(-c3cccc(Cl)c3)o2)n1	7.5%	-13.5%	-4.1%	-3.9	-86.2*	-0.4%
c1ccc(CN2CCCC3(CCCN(Cc4nc(CC5CC5)no4)C3)C2)cc1 (stereo not drawn)	-5.5%	-9.6%	8.91µM*	0.5	?	9.9%
CCCCC(=O)N(C)c1c(C)nc2ccc(C(=O)N(C)CCN(C)C)cn12	.	-7.9%	.	-8.9	0.0	.
O=C(OCC(O)C(O)C(O)C(SCc1ccccc1)SCc1ccccc1)c1ccccc1 (stereo not drawn)	.	-22.5%	6.3%	-4.6	-67.5*	.
COC(=O)[C@H]1[C@H]2C[C@@H]3c4[nH]c5cc(OC)ccc5c4CCN3C[C@H]2C[C@H](OC)[C@@H]1OC	.	.	.	-5.3	.	.
CC1=NN(c2nc(-c3ccc(C)cc3)cs2)C(=O)C1N=Nc1ccccc1O (stereo not drawn)	15.5%	-74.1%	-31.1%	-12.7	-64.5*	?
CCN(CC)CCN(C)Cc1ccc(Br)cc1	-10.6%	-4.6%[57.5 µM]	-26.0%	-25.2	-55.1*	-5.9%
COc1cc(C(=O)Nc2ccc(S(=O)(=O)N3CCOCC3)cc2)c([N+](=O)[O-])cc1OC	?	-0.7%	-8.9%	40.2*	-10.9	-0.8%
